Assay results as given in the supplement of paper PMC11417369.
Whole data set: some 25,000 sequences, median “ln(normalized median fluorescence intensity)” near 6.7, cut for the highest 2% near 10. The sample holds the highest values, similar sequences and a random draw of the others, so the mix is not that of the screen.

Each sequence was assayed on PfHDP1 homeodomain (GST-tagged) (assay: gcPBM binding intensity (ln(normalized median fluorescence intensity)); higher = stronger DNA binding).
Procedure, shortened: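 Binding intensity values are the highest Masliner-normalised natural-log median intensity among replicate spots of either probe orientation. The binding step lasted 1 h in 1× PBS with 1% milk, 0.2 mg/ml BSA, 0.5% salmon testes DNA and 0.03% Triton X-100, using GST-tagged P. falciparum DNA-binding domains expressed in E. coli on an Agilent 4 × 180k array of primer-extended double-stranded 36-bp intergenic genomic probes plus negative controls. Alexa488 anti-GST antibody and a 488 nm scan detected bound protein.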

| Sequence | gcPBM binding intensity (ln) |
| --- | --- |
| TATACGAAATTGTGCACACATATATTTATGTATGTA [CACACA_site1509] | 11 |
| TAGTAAAAACCAAAATGTACATGTGCCATTTTTTTA [XGTACX_site2630] | 6.15 |
| CTATATTATTTTTCTTGTACGTAGGAAATATAGCTA [XGTACX_site6176] | 6.45 |
| CATTATGTTGTAAATACACACATACATATACATACA [CACACA_site8143] | 6.76 |
| ATTGAATATGTAAATGCACACCAAAAAAAAAAAAAA [CACACA_site9189] | 9.61 |
| TAATGTATTATATTTTGTTTTCTTCCACCAAAAAAA [XGTACX_negctrl_site64] | 6.41 |
| AAAGAAAGAAAGAAAAGTACTTAAACTTTTAAAAAT [XGTACX_site8531] | 6.03 |
| AAAATTTAATATAATGCACACATAAAAAAAAAATCA [CACACA_site7882] | 10.7 |
| TATTTACATTTATGTGCACACATTCCATTTGAAAGT [CACACA_site1954] | 11 |
| TATAATAATAATGATAGTACGTATGAGTTCAAGAAA [XGTACX_site4918] | 6.34 |
| GTATATATATATATATGCAAATGTATAAATCTACAT [CACACA_negctrl_site546] | 7.32 |
| TATCCTAACTTTAGATGTACACAAATAAAAAAAAAA [XGTACX_site4491] | 6.32 |
| AATATAAATAAAAACACACACACACCGATATATATA [CACACA_site5283] | 7.05 |
| TTTCGTAATATGCGTGTGCACAATGAGTCCATATCT | 10.9 |
| GTTCTAATATATTGCACACGTAAAAATATAGGTAAT [CACACA_site886] | 10.6 |
| ATTTATATTTAATATACACACATTATTTTTTTATAT [CACACA_site574] | 6.86 |
| AAAAGATATATTATATGTACTAATTATATGATAAAT [XGTACX_site4192] | 6.32 |
| ATGAATCCTTAATATGAACACACAAATATATTACAC [CACACA_site7943] | 6.7 |
| ATAATTAGTTCAATTTTTTTTTTTTTTTTTTTTTTT [CACACA_negctrl_site1371] | 6.91 |
| AACACATACATATATGCACACATTTTATTCCATTAT [CACACA_site2834] | 10.1 |
| CGTAAATTTTTTAAAAGTACAAAAAGATACGAGAAA [XGTACX_site8722] | 6.46 |
| AATCATATTAGTATGGTGCAATATATATATAAATAT [GTGCAC_site9800] | 10.5 |
| ATGTGCAAATATTAAAGTACTAAATTTTATTATTTT [XGTACX_site7306] | 11.3 |

| Sequence | gcPBM binding intensity (ln) |
| --- | --- |
| TGTAATCAAAAAAATAGTACATAAATTGTGTATACT [XGTACX_site5908] | 6.57 |
| TAGAAATATATTTATTGTACATTGTATATATTATAT [XGTACX_site7584] | 6.26 |
| ATATATTTTTTAAACACACACATAAATATTTGTGTA [CACACA_site2879] | 6.8 |
| TACAATTTAAAACACACACACAATAATACATATATA [CACACA_site1251] | 6.89 |
| TATAAAAATGTGCACACACACACATATTTATATTTA [CACACA_site6826] | 10.1 |
| AATGTATTAAAATTACGTACATATGCACATTTTATA [XGTACX_site5046] | 8.53 |
| ATATATATATAGTGCACACTTAAGAATATAAAGAGG [CACACA_site1151] | 10.7 |
| TTCTGTATACGGTGTGCACACAATTAAAAAAAAAAA [CACACA_site1416] | 10.8 |
| CCAATACTGTTTAAATGTACAAGTAGGAGGTTAATT [XGTACX_site7260] | 6.64 |
| TTTGTTCTTTTTGAAGTGCACTGAAATATAACAAAA | 10.9 |
| AATGTGCACACGCGTACACACAAAAAAAGAAAAAAA [CACACA_site7031] | 10.2 |
| TTATATGCATAAAAAGGTACACATATATAAATAAAT [XGTACX_site6894] | 6.68 |
| TTTTAATTGTTTATTTGTACATATGTTTAATTATAT [XGTACX_site571] | 6.79 |
| AAAATTAGATTATGCACACACACTTAAAAATAATAA [CACACA_site1975] | 10.1 |
| AAAAAAAAAATTAATTGTACTAAAAAAATATTATAT [XGTACX_site8903] | 6.41 |
| AATAAAATGGAATACGGTACACATAATCCTAAAATG [XGTACX_site926] | 6.4 |
| TTTATATTAGGTCTTGAACGATTTTCATCATTATTA [TGCATGCA_negctrl_site100] | 6.04 |
| ATTTTCTTTTCCATAGTGCAATATAATTATCCATCA [GTGCAC_site9547] | 10.9 |
| TATATTAACAAAATGGTGCAATAATTTCTATATTGT [GTGCAC_site9430] | 10.4 |
| TGCATATTACTTTTTCACATAAAAATGATCCGATTA [GTGCAC_negctrl_site526] | 6.49 |
| CTTATGTGCATACCTACACACTTACATATATATATA [CACACA_site8973] | 9.47 |
| ATATATATATATAGTGCACACTTAAGAATATAAAGA [CACACA_site4771] | 10.3 |
| TTTTGTTATTTTTGTATGCACTACATATTATTATAT | 8.89 |

| Sequence | gcPBM binding intensity (ln) |
| --- | --- |
| TTACATACAATTGGTGTGCACATATATATATATATA | 10.3 |
| ATATGTATGTATTTATTATTGTGCATTGTATTTATA [CACACA_negctrl_site664] | 10.3 |
| ATATGTAAAATGAAGATACATACATACATACATACA [CACACA_negctrl_site715] | 7.53 |
| TTATGTAGTATAATGAGTACTAAATATAGATATGTT [XGTACX_site6335] | 6.56 |
| TTATATTTTAAGAAATGTACATGATATAATTATCAA [XGTACX_site8693] | 6.39 |
| TACATAAACATTTATACACACATTATAAATACATAT [CACACA_site4386] | 6.74 |
| AATATTTTATTTTGGGTGCAAAAGAATATTATTTCA | 9.49 |
| TATAATATATTTTAATGTACGTACATCCCGATTAAT [XGTACX_site7651] | 6.63 |
| ACTAAAAAATATATATGTACATAATAATATATTATT [XGTACX_site1260] | 6.66 |
| GTAAAGGCTATATATGTGCACATTTTTTTTTTTTTT [GTGCAC_site9925] | 10.9 |
| AATAAATTAAAACAGGTGCACTATATTACACACGCT | 9.7 |
| TATTTATAGATATATACACACATATACATATTGTTT [CACACA_site7611] | 6.63 |
| TTTCTATAATATATATGTACATATATAATATGTCGT [XGTACX_site3676] | 6.58 |
| TTATAATATATATAAAAGAAAAAAAATTATAATATA [CACACA_negctrl_site90] | 6.53 |
| ATATATATATATATGTGTACACAAAAAATATTATAT [XGTACX_site5741] | 9.26 |
| TAAAATATATAAAACTGTACATTTTAAAGGCACAAC [XGTACX_site8342] | 7.1 |
| AGTCTGAATAAAATTACACACATATACCTATAAATA [CACACA_site6929] | 6.4 |
| TTTATTTATTATTAAAGTACTAAATTATATTATTAT [XGTACX_site2565] | 5.95 |
| TGCAAAAAATTCCACACACACACACGCATATAAATA [CACACA_site6696] | 6.72 |
| TTTGAAATAAATAATGCACACTCTACATATATACGT [CACACA_site2244] | 10.6 |
| ATTTTTATATAATGAACACACATATTATATCATTTA [CACACA_site1572] | 6.51 |
| AGTACATTATAGAATACACACCTATATATATATATA [CACACA_site4447] | 9.29 |
| TAAATACATAAAAATTGTACACATTGTTTTCTCTTT [XGTACX_site6435] | 6.49 |

| Sequence | gcPBM binding intensity (ln) |
| --- | --- |
| ATTTATTTCTTGTTAGTGCACTTTCTTTGGTAAAAT | 10.9 |
| AAATGTGAACTATAATAATTTCAACGTCTGATATAA [TGCATGCA_negctrl_site440] | 5.94 |
| TAATATATCTATAATACACACTATTCTAATCACATA [CACACA_site6731] | 6.49 |
| TTACTTGTTTATTTTTTTTTTTTTTTTTTTTTTGTT [TGCATGCA_negctrl_site103] | 5.62 |
| TACATATTGCACAAATAAAAAAGAACAAAAAAAAAA [CACACA_negctrl_site1200] | 10.9 |
| GGAAAAAATATATGCACACCCCCCAAAAAAAAAAAA [CACACA_site2222] | 9.67 |
| TTTTTATTGCAATACTTATATTTTTTTATGATTAAA [TGCATGCA_negctrl_site147] | 10.1 |
| GTTCATCACATATACACATGCATATTCTAATATGTA [TGCATGCA_site809] | 7.25 |
| CATGAATATTTTAATGTGCACATTTATCATTATATG | 10.6 |
| AAATAGTTGTTATGGGTGCAAACCACATATATATAA [GTGCAC_site9428] | 8.79 |
| TAATAATCAAACTATACACACATAAATAAATATATA [CACACA_site156] | 6.52 |
| ATAATAATAATAAAAAGTACATTTAATTATATAGAA [XGTACX_site7742] | 6.51 |
| TGGCACTAAAAAAATAAACACACAGATTTATATAAT [CACACA_site8386] | 6.51 |
| GTTAAAATTGGGGACGCATGTTCCTTTCCTTTTTTT [TGCATGCA_site1002] | 5.83 |
| ACAGAATACATATACACACATACAAAAAAGTGCATA [CACACA_site987] | 7.81 |
| ATATATATAACAAAAGTGCATTAAGGGGATGCTATA | 8.66 |
| TATTTTATATAAAGGTGTACTTATACAAAAATATAT [XGTACX_site7435] | 6.52 |
| TCAAAAAAAAAAAAAAAAAAAAAAAAAAAAAAAAAA [CACACA_negctrl_site1753] | 5.92 |
| TTTGTTCATATTATTGTGCACTTAAACGTAACAAAA [GTGCAC_site9505] | 10.1 |
| ATATGTAGAAGTAATGCACACATATGTATATATATA [CACACA_site8796] | 10.3 |
| ATATATATATGTAATAGTACATATGATAGTTTGTCA [XGTACX_site1545] | 8.51 |
| TTTATTTTATCATTTGCACACGCACCCAGACATAAA [CACACA_site4347] | 10.6 |
